Measurements taken from PubChem BioAssay AID1159580 (chemical genetic matrix, 2015).
Several values for one entry are separate records, joined by “and”; a condition that tells them apart may be missing. Identical values can stand only once. Among all 5,500 compounds or so, about 2,000 (36%) were called active. About 18% were inconclusive and are not listed. No stated cut-off is given here; in the data, active means normalized growth mostly below about 0.91 (no sharp cut-off); inconclusive means no clear call, values can overlap the other calls; inactive means mostly above about 0.92. The list shows a part of the results.

Assay: chemical genetic growth profiling, strain panel (AID 1159580);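 further: tested at 20 µM; growth read once vehicle control cultures reached saturation at 30 °C; 1 = growth at the plate median or of vehicle wells; lower values mean less growth of the strain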
Details: S. cerevisiae deletion strains, growth OD

Measured: normalized growth

NS(=O)(=O)c1cc2c(cc1C(F)(F)F)NCNS2(=O)=O
inactive: locus YAL013W, strain DEP1, active compounds read low 1.03 | locus YAL021C, strain ccr4, active compounds read low 0.995 | locus YAL026C, strain drs2, active compounds read low 1 | locus YAL030W, strain snc1, active compounds read low 0.995 | locus YBL061C, strain skt5, active compounds read low 0.996 | locus YBR009C, strain hhf1, active compounds read low 0.985 | locus YBR021W, strain FUR4, active compounds read low 1 | locus YBR023C, strain chs3, active compounds read low 0.989 | locus YBR171W, strain sec66, active compounds read low 1.01 | locus YBR229C, strain ROT2, active compounds read low 1.02 | locus YBR231C, strain swc5, active compounds read low 0.975 | locus YBR279W, strain paf1, active compounds read low 0.992 | locus YCL011C, strain gbp2, active compounds read low 0.991 | locus YCL016C, strain dcc1, active compounds read low 0.969 | locus YCL029C, strain bik1, active compounds read low 0.997 | locus YCL061C, strain MRC1, active compounds read low 0.997 | locus YCL069W, strain vba3, active compounds read low 1 | locus YCR088W, strain abp1, active compounds read low 0.999 | locus YDL005C, strain med2, active compounds read low 0.99 | locus YDL035C, strain GPR1, active compounds read low 1.03 | locus YDL040C, strain nat1, active compounds read low 0.996 | locus YDL074C, strain BRE1, active compounds read low 1.01 | locus YDL101C, strain DUN1, active compounds read low 1.02 | locus YDL185W, strain tfp1, active compounds read low 0.997 | locus YDL192W, strain arf1, active compounds read low 0.993 | locus YDR001C, strain nth1, active compounds read low 1 | locus YDR069C, strain doa4, active compounds read low 1.01 | locus YDR101C, strain arx1, active compounds read low 1 | locus YDR137W, strain rgp1, active compounds read low 1.01 | locus YDR159W, strain sac3, active compounds read low 0.966 | locus YDR162C, strain NBP2, active compounds read low 1.02 | locus YDR195W, strain ref2 0.994 | locus YDR297W, strain sur2, active compounds read low 1.01 | locus YDR318W, strain mcm21, active compounds read low 0.986 | locus YDR334W, strain swr1, active compounds read low 1.01 | locus YDR335W, strain msn5, active compounds read low 0.999 | locus YDR388W, active compounds read low 0.998 | locus YDR392W, strain spt3, active compounds read low 0.939 | locus YDR502C, strain sam2, active compounds read low 0.988 | locus YEL003W, strain gim4, active compounds read low 1 | locus YEL037C, strain rad23, active compounds read low 1.02 | locus YEL061C, strain CIN8 (second series), active compounds read low 1.01 | locus YEL061C, strain CIN8, active compounds read low 1.02 | locus YER015W, strain faa2, active compounds read low 0.97 | locus YER016W, strain bim1, active compounds read low 1 | locus YER110C, active compounds read low 0.99 | locus YER111C, strain swi4, active compounds read low 1 | locus YER155C, strain BEM2 (second series), active compounds read low 0.98 | locus YER155C, strain BEM2, active compounds read low 1 | locus YER167W, strain BCK2, active compounds read low 1.01 | locus YFR010W, strain ubp6, active compounds read low 1 | locus YGL078C, strain dbp3, active compounds read low 0.983 | locus YGL086W, strain mad1, active compounds read low 0.99 | locus YGL167C, strain pmr1, active compounds read low 0.998 | locus YGL173C, strain kem1, active compounds read low 0.998 | locus YGL227W, strain vid30, active compounds read low 1 | locus YGL240W, strain doc1, active compounds read low 0.965 | locus YGL248W, strain PDE1, active compounds read low 1.02 | locus YGL253W, strain hxk2, active compounds read low 1.01 | locus YGR135W, strain pre9, active compounds read low 0.974 | locus YGR252W, strain gcn5, active compounds read low 0.922 | locus YHR013C, strain ard1, active compounds read low 0.989 | locus YHR027C, strain rpn1, active compounds read low 1.01 | locus YHR030C, strain SLT2, active compounds read low 1.01 and 0.988 | locus YHR079C, strain IRE1 (second series), active compounds read low 0.998 | locus YHR079C, strain IRE1, active compounds read low 0.984 | locus YHR094C, strain hxt1, active compounds read low 0.993 | locus YHR129C, strain ARP1, active compounds read low 1.02 | locus YHR142W, strain chs7, active compounds read low 1.01 | locus YHR200W, strain rpn10, active compounds read low 0.988 | locus YIL066C, strain RNR3, active compounds read low 1.03 | locus YIL073C, strain SPO22, active compounds read low 1.01 | locus YIL125W, strain kgd1, active compounds read low 0.992 | locus YIR030C, strain dcg1, active compounds read low 0.994 | locus YJL092W, strain hpr5, active compounds read low 1 | locus YJL095W, strain BCK1 (second series), active compounds read low 0.997 | locus YJL095W, strain BCK1, active compounds read low 1.03 and 0.978 | locus YJL115W, strain asf1, active compounds read low 1.01 | locus YJL129C, strain trk1, active compounds read low 1.01 | locus YJL134W, strain LCB3, active compounds read low 1.02 | locus YJL154C, strain vps35, active compounds read low 0.993 | locus YJL164C, strain tpk1, active compounds read low 0.992 | locus YJL166W, strain qcr8, active compounds read low 0.993 | locus YJL168C, strain set2, active compounds read low 0.987 | locus YJL187C, strain SWE1 (second series), active compounds read low 1.02 | locus YJL187C, strain SWE1, active compounds read low 0.994 | locus YJR043C, strain POL32, active compounds read low 1.02 | locus YJR066W, strain TOR1, active compounds read low 0.928 | locus YKL009W, strain mrt4, active compounds read low 1 | locus YKL068W, active compounds read low 1 | locus YKL085W, strain MDH1 (second series), active compounds read low 0.999 | locus YKL085W, strain MDH1, active compounds read low 0.999 | locus YKL160W, strain elf1, active compounds read low 0.986 | locus YKL190W, strain CNB1, active compounds read low 1.02 | locus YKR001C, strain vps1, active compounds read low 1.01 | locus YKR026C, strain gcn3, active compounds read low 0.993 | locus YKR091W, strain srl3, active compounds read low 0.993 | locus YLL001W, strain dnm1, active compounds read low 0.98 | locus YLL026W, active compounds read low 0.994 | locus YLL041C, strain sdh2, active compounds read low 0.997 | locus YLR027C, strain aat2, active compounds read low 1.01 | locus YLR039C, strain RIC1, active compounds read low 1.07 | locus YLR058C, strain SHM2, active compounds read low 1.02 | locus YLR102C, strain apc9, active compounds read low 0.985 | locus YLR113W, strain HOG1, active compounds read low 0.991 | locus YLR221C, strain rsa3, active compounds read low 0.974 | locus YLR258W, strain gsy2, active compounds read low 0.992 | locus YLR262C, strain YPT6 (second series), active compounds read low 1 | locus YLR262C, strain YPT6, active compounds read low 1.03 | locus YLR268W, strain sec22, active compounds read low 0.988 | locus YLR320W, strain mms22, active compounds read low 0.988 | locus YLR330W, strain CHS5, active compounds read low 1.02 | locus YLR342W, strain FKS1 (second series), active compounds read low 1.01 | locus YLR342W, strain FKS1, active compounds read low 1 | locus YLR357W, strain rsc2, active compounds read low 0.971 | locus YLR370C, strain arc18, active compounds read low 0.999 | locus YLR371W, strain rom2, active compounds read low 0.979 | locus YLR384C, strain iki3, active compounds read low 0.988 | locus YLR418C, strain cdc73, active compounds read low 0.967 | locus YML016C, strain PPZ1, active compounds read low 1.02 | locus YML032C, strain rad52, active compounds read low 0.985 | locus YML120C, strain ndi1, active compounds read low 0.983 | locus YML124C, strain tub3, active compounds read low 0.988 | locus YMR058W, strain fet3, active compounds read low 1.01 | locus YMR078C, strain ctf18, active compounds read low 0.997 | locus YMR125W, strain sto1, active compounds read low 0.982 | locus YMR129W, active compounds read low 0.999 | locus YMR205C, strain PFK2, active compounds read low 0.982 | locus YMR223W, strain ubp8, active compounds read low 0.986 | locus YMR231W, strain pep5, active compounds read low 0.998 | locus YMR307W, strain GAS1, active compounds read low 1.01 | locus YNL067W, strain RPL9B, active compounds read low 1.02 | locus YNL071W, strain lat1, active compounds read low 1 | locus YNL153C, strain GIM3, active compounds read low 1.01 | locus YNL183C, strain NPR1, active compounds read low 0.96 | locus YNL209W, strain ssb2, active compounds read low 0.986 | locus YNL233W, strain BNI4, active compounds read low 1.02 | locus YNL248C, strain rpa49, active compounds read low 1 | locus YNL250W, strain rad50, active compounds read low 0.996 | locus YNL271C, strain bni1, active compounds read low 0.999 | locus YNL298W, strain CLA4, active compounds read low 0.983 | locus YNL307C, strain MCK1, active compounds read low 0.988 | locus YNL322C, strain KRE1 (second series), active compounds read low 0.99 | locus YNR049C, strain mso1, active compounds read low 0.996 | locus YNR052C, strain pop2, active compounds read low 0.991 | locus YOL012C, strain htz1 0.725 | locus YOL147C, strain pex11, active compounds read low 0.991 | locus YOR001W, strain rrp6, active compounds read low 1.01 | locus YOR061W, strain CKA2, active compounds read low 1.03 | locus YOR069W, strain VPS5, active compounds read low 1.02 | locus YOR070C, strain gyp1, active compounds read low 0.992 | locus YOR080W, strain dia2, active compounds read low 0.99 | locus YOR083W, strain WHI5, active compounds read low 1.04 | locus YOR106W, strain vam3, active compounds read low 0.974 | locus YOR136W, strain idh2, active compounds read low 0.991 | locus YOR144C, strain elg1, active compounds read low 0.991 | locus YOR184W, strain ser1, active compounds read low 0.982 | locus YOR231W, strain MKK1, active compounds read low 0.991 | locus YOR265W, strain rbl2, active compounds read low 0.993 | locus YOR270C, strain vph1, active compounds read low 1.03 | locus YOR290C, strain snf2, active compounds read low 0.935 | locus YOR316C, strain cot1, active compounds read low 0.997 | locus YPL051W, strain arl3, active compounds read low 0.98 | locus YPL055C, strain LGE1, active compounds read low 1.02 | locus YPL078C, strain atp4, active compounds read low 1 | locus YPL106C, strain sse1, active compounds read low 0.966 | locus YPL240C, strain hsp82, active compounds read low 0.994 | locus YPL241C, strain CIN2, active compounds read low 1.02 | locus YPL256C, strain CLN2, active compounds read low 0.976 | locus YPR119W, strain clb2, active compounds read low 0.994 | locus YPR141C, strain kar3, active compounds read low 0.988 | locus YPR163C, strain tif3, active compounds read low 0.995 | locus YPR167C, strain met16, active compounds read low 0.987 | strain wtn01, active compounds read low 0.977
